Results reported in PubChem BioAssay (NCATS).
Several values for one entry are separate records, joined by “and”; a condition that tells them apart may be missing. Identical values can stand only once. Records with an inconclusive call do not appear. Activity calls are given as the source filed them. Calls follow the shape of the dose curve; as a rule, active = well fitted inhibition curve with a large enough effect; inconclusive = small, poorly fitted or top-dose-only effect; inactive = no such curve, though single readings can be large or run the other way.

Assay: Primary qHTS for inhibitors of nuclear receptor binding SET domain protein 2 (NSD2) in an RCH-ACV wild type WT cells (2C) (AID 1645877); also: nearly all actives have a fitted effect of over 70% in size
Settings: RCH-ACV (leukaemia line) NSD2 WT (2C) viability, CellTiter-Glo, 72 h; series mostly up to 44.9 µM; activity change, negative = cell killing: at the top concentration
% is scaled to controls: 0 for no effect and ±100 for the full control effect; potency is read from the fitted curve at half-maximal effect.

| Structure (SMILES) | Potency | activity change, negative = cell killing | outcome |
| --- | --- | --- | --- |
| C=C(CCC1=C(C)[C@H]2[C@H](CC3[C@@H]4CC=C5C[C@@H](O)C[C@@H](O)[C@]5(C)C4[C@H](O)C[C@@]32C)O1)CO[C@@H]1O[C@H](CO)[C@@H](O)[C@H](O)[C@H]1O (stereo partly specified) | 963 nM (active) |  |  |
| C=C1C(O)C(O)C2(CC3C(C)=CCC4C(C)(CO)CCCC34C)OC2C1O (stereo unspecified) |  | -30% (inactive) |  |
| CC(O)CO[C@@H]1O[C@H](CO)[C@@H](O)[C@H](O)[C@H]1O (stereo partly specified) |  | -0.709% (inactive) |  |
| Cc1[nH]c2ccccc2c1C1=C(NCCc2ccc(F)cc2)C(=O)N(C)C1=O | 8170 nM (active) |  |  |
| Cc1ccc(S(=O)(=O)Cc2nc(-c3ccc(C(=O)NCc4cccnc4)cc3)oc2C)cc1 | 18.6 nM (active) |  |  |
| COc1ccc(-c2ccc(-c3cn(C(=O)N4CCCCC4c4ccccc4)nn3)cc2)cc1 (stereo unspecified) |  |  | inactive |
| COc1c2c(c(C)c3c1C(=O)OC3)OC1(C)CC(O)C34OC(OC)(OC3(C)C)C(O)CC4(C)C1C2 (stereo unspecified) |  | 2.88% [at 17.3 µM] (inactive) |  |
| CC1CCC2(OC1)OC1CC3C4CC=C5CC(O)CC(O[C@@H]6OC[C@@H](O)[C@H](O)[C@H]6O)C5(C)C4CCC3(C)C1(O)C2C (stereo partly specified) |  | -18.7% [at 17.3 µM] (inactive) |  |
| O=C(O)c1cc(-c2c(-c3ccccc3)nn3ccccc23)n[nH]c1=O |  |  | inactive |
| C=CC1(C)C=C2CCC3C(C)(C)C(O[C@@H]4O[C@@H](CO)[C@H](O)[C@H]4O)CCC3(C)C2CC1O[C@@H]1O[C@H](C)[C@H](O)[C@H](O)[C@H]1O (stereo partly specified) |  | -21.6% [at 17.3 µM] (inactive) |  |
| CC1(C)C2CC(OC3OC(COC4OCC(O)(CO)C4O)C(O)C(O)C3O)C1(C)CC2O (stereo unspecified) |  | -10.7% [at 17.3 µM] (inactive) |  |
| C=CC(=O)Nc1cccc(CN2C(=O)N(c3c(Cl)c(OC)cc(OC)c3Cl)Cc3cnc(NCCCCN(CC)CC)nc32)c1 | 2580 nM (active) |  |  |
| C[C@@H]1C(=O)O[C@H]2[C@H](O)C34[C@H]5C[C@@H](C(C)(C)C)C36[C@@H](OC(=O)[C@@H]6O)O[C@@]4(C(=O)O5)[C@@]12O (stereo partly specified) |  |  | inactive [at 17.3 µM] |
| C=C1C(=O)O[C@@H]2[C@H]1CCC(C)=C1CCC(=O)O[C@]12C | 4090 nM (active) |  |  |
| CN[C@H](C(=O)N[C@H](C(=O)N(C)[C@H](/C=C(\C)C(=O)O)C(C)C)C(C)(C)C)C(C)(C)c1ccccc1 |  | -96.1% (inactive) |  |
| COc1ccc(C(O)C(C)OC2OC(CO)C(O)C(O)C2O)cc1 (stereo unspecified) |  |  | inactive |

| Structure (SMILES) | Potency | activity change, negative = cell killing | outcome |
| --- | --- | --- | --- |
| O=C(O)c1ccccc1NCCc1ccccc1 |  | -6.16% (inactive) |  |
| CC(C)C(=O)OC[C@H]1O[C@H](O[C@H]2O[C@H](CO)[C@@H](O)[C@H](O)[C@H]2O)[C@H](O)[C@@H](O)[C@@H]1O |  |  | inactive [at 17.3 µM] |
| CC(Oc1ccc2[nH]nc(/C=C/c3cnn(CCO)c3)c2c1)c1c(Cl)cncc1Cl (stereo unspecified) | 103 nM (active) |  |  |
| NC1(C(=O)NC(CCO)c2ccc(Cl)cc2)CCN(c2ncnc3[nH]ccc23)CC1 (stereo unspecified) | 1300 nM (active) |  |  |
| C=C[C@H]1[C@H](O[C@@H]2O[C@H](CO)[C@@H](O)[C@H](O)[C@H]2O)OC=C(C(=O)OC)[C@H]1CC(=O)O |  | -14% (inactive) |  |
| C/C=C1\[C@H](O[C@@H]2O[C@H](CO)[C@@H](O)[C@H](O)[C@H]2O)OC=C(C(=O)OC)[C@H]1CC(=O)O |  | -18.8% [at 17.3 µM] (inactive) |  |
| CO[C@H]1C[C@@H]2CC[C@@H](C)[C@@](O)(O2)C(=O)C(=O)N2CCCC[C@H]2C(=O)O[C@H]([C@H](C)C[C@@H]2CC[C@@H](OP(C)(C)=O)[C@H](OC)C2)CC(=O)[C@H](C)/C=C(\C)[C@@H](O)[C@@H](OC)C(=O)[C@H](C)C[C@H](C)/C=C/C=C/C=C/1C | 46.8 nM (active) |  |  |
| COc1cc2c(cc1OC)-c1[nH]nc(Nc3cccc(F)c3)c1C2 | 57.8 nM (active) |  |  |
| CC1=CCC2C(C)(C)CCC[C@]2(C)[C@@]12CC[C@](C)(CC(=O)O)O2 (stereo partly specified) |  | -43% (inactive) |  |
| CC(C)C1=CC2C(CC[C@]2(C)O)[C@](C)(O)CC1 (stereo partly specified) |  | 3.98% (inactive) |  |
| COc1ccc(Cl)c(Nc2nc3ccccc3nc2NS(=O)(=O)c2cccc(NC(=O)C(C)(C)N)c2)c1 | 4.09 µM (active) and 8.33 µM (active) |  |  |
| C[C@H]1CC[C@@]2(OC1)O[C@H]1CC3C4CC[C@H]5C[C@@H](O)[C@H](O)C[C@]5(C)C4=CC(=O)[C@]3(C)[C@H]1[C@@H]2C (stereo partly specified) |  | -21.2% [at 17.3 µM] (inactive) |  |
| CC(C)CC(=O)O[C@@H]1OC=C(CO[C@@H]2O[C@H](CO)[C@@H](O)[C@H](O)[C@H]2O)[C@H]2[C@@H]3O[C@H]3[C@@](O)(CO)[C@@H]12 |  |  | inactive [at 17.3 µM] |
| C=C1CCC[C@]2(C)CC[C@@H](C(=C)C(=O)O)[C@H](O)[C@@H]12 |  | -16.5% (inactive) |  |
| COC(=O)C[C@H]1[C@]2(C)C3=C(C)[C@H](c4ccoc4)C[C@H]3O[C@@H]2[C@H](OC(C)=O)C2[C@](C)(C(=O)OC)C=CC(=O)[C@@]21C (stereo partly specified) |  | -1.83% [at 17.3 µM] (inactive) |  |
